Experimental data: PubChem BioAssay AID504327 (National Center for Advancing Translational Sciences (NCATS), 2011)
“And” between values parts separate entries of the source, which are not always exact repeats. Equal values may be shown once. Hit rate of the full screen: of about 390,000 compounds, about 820 (0.21%) were called active. Where a call stands in place of a potency, no number is given. Another 3% or so got no clear call; they are omitted. Calls come from the whole dose curve; as a rule, active = well fitted inhibition curve with a large enough effect; inconclusive = small, poorly fitted or top-dose-only effect, or another doubt; inactive = no such curve, though single readings can be large or run the other way. Many of the other results were omitted from the sample, so actives are more common in it than they were. Some compounds were tested as several samples or in several runs, with calls that do not always agree.

These compounds were tested against Histone acetyltransferase KAT2A (Homo sapiens) (UniProt Q92830) (assay: qHTS Assay for Inhibitors of GCN5L2). Conditions: GCN5L2 HAT assay, ThioGlo1 CoA-SH fluorescence; series mostly up to 58.9 µM.
Excerpt: Histone acetyltransferase (HAT) enzymes transfer a […] group from acetyl-coenzyme A to the epsilon-amino group of conserved lysine residues of N-terminal histone tails. Acetylation results in charge neutralization of this positively charged amino acid, decreasing interactions with the […] backbone and making the DNA more accessible for transcription. HATs have been recognized as an emerging drug target for treatment of cancer, diabetes, asthma, chronic obstructive pulmonary disease, cardiac disease, and viral infection. Protein identified with HAT activity include the […] like 2 (GCN5L2, a.ka. Histone acetyltransferase KAT2A) which acetylates histone H3 at Lys9, 14, 18, 13, and to lesser extent histones H4 and H2B. This activates transcription of the gene by modulating chromatin structure and installing the acetyllysine recognition mark for bromodomain-containing coactivator proteins.
A quantitative high throughput screen was developed to identify small molecule inhibitors. The assay is based on the principle that it measures formation of reduced CoA with the pro-fluorescent maleimide derivative ThioGlo1 that becomes fluorescent upon reaction with the free thiol of CoA.
A large number of artifacts are expected in this primary screen, compounded by the assay format (fluorescent artifacts) and by the high top concentration tested for each substance. This BioAssay data deposition should be used with caution, and counterscreen and secondary assay validation is essential since very few actives from the primary screen are expected to be true inhibitors of GCN5L2.
[2] Yasgar, et al. Compound Management for Quantitative High-Throughput Screening. JALA. 2008 Apr;13(2):79-89.
[3] Inglese, et al. Quantitative high-throughput screening: a titration-based approach that efficiently identifies biological activities in large chemical libraries. Proc Natl Acad Sci. 1;103(31):11473-8. 2006. PMID: 16864780
NIH Molecular Libraries Probe Production Network [MLPCN]
NIH Chemical Genomics Center [NCGC]
Structural Genomics Consortium (SGC)
To each well of a 1,536w plate, 3ul of GCN5L2 (final concentration 20nM, in 50mM HEPES, 0.1mM EDTA (pH 7.5), 0.01% Tween-20 buffer) are added using a Kalypsys dispenser. Only buffer is added to some wells as a control. A Kalypsys pin-tool transferred 23nl of library compound solution in DMSO to each well, as well as the control inhibit garcinol. . Following a 15 min incubation of enzyme with compounds at room temperature, 1ul mixture of ThioGlo1 (50uM final), H3(1-25) peptide (75uM final), and Acetyl-CoA (70uM final) is added. Plates are read immediately on the ViewLux (PerkinElmer) (Ex340nm/Em540nm) for a 0 min read, incubated for 20 min at room temperature, and read again on the ViewLux with the same settings. The initial read was carried out to identify compounds that are potentially fluorescent.
Potency is the fitted concentration of half-maximal effect.

Sequence of Histone acetyltransferase KAT2A (Homo sapiens) (Q92830 whole entry, looked up): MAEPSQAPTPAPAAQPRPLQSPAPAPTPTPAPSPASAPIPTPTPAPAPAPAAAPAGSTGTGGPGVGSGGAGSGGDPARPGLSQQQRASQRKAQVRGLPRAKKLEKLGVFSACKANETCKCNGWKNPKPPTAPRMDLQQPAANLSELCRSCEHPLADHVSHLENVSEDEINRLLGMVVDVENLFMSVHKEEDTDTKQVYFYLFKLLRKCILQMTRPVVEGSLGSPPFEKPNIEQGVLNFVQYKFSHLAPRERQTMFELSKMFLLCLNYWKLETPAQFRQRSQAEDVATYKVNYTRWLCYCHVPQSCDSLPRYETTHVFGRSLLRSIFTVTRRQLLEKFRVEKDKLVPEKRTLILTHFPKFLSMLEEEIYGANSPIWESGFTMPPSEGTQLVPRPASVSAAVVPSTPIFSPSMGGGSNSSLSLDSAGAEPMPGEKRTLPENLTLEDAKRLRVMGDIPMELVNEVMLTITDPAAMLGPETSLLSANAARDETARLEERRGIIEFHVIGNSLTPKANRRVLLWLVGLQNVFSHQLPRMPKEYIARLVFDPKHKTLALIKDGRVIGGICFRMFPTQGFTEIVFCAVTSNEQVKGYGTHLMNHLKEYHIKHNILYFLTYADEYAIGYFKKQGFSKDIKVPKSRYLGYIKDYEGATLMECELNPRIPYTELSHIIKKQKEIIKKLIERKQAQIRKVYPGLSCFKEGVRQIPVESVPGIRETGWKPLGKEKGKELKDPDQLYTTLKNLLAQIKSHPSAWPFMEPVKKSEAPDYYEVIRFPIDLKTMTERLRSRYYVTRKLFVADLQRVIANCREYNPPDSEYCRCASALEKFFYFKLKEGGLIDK

Question: How did the Potency turn out when `COC([CH2][Hg])CNC(=O)c1ccccc1OCC(=O)O` (stereo not given) was run?
Answer: 0.891 µM (active)

Question: With `COc1ccc2c3c1OC1CC(O)C=C[C@@]31CCN(C)C2` (stereo not given in full) as the compound, how does the Potency read?
Answer: inactive

Question: For `NCCc1c[nH]c2ccc(O)cc12`, which Potency is on record?
Answer: inactive and 11.2 µM (active)

Question: How did the Potency turn out when `CC(C)C(N)C(=O)OCCOCn1cnc2c(=O)[nH]c(N)nc21` (stereo not given) was run?
Answer: inactive

Question: With `N#CC(C#N)=Cc1cc(O)c(O)c([N+](=O)[O-])c1` as the compound, how does the Potency read?
Answer: inactive

Question: How did the Potency turn out when `COC(=O)N1C(c2ccccc2)C1c1ccccc1` (stereo not given) was run?
Answer: inactive

Question: How did the Potency turn out when `CCCCC/C=C\C/C=C\C/C=C\C=C\[C@H](CCCC(=O)O)OO` was run?
Answer: inactive

Question: Which Potency does the source give for `CNCC[C@H](Oc1ccc(C(F)(F)F)cc1)c1ccccc1` here?
Answer: inactive and 8.91 µM (active)

Question: With `CC(=O)c1c(O)c(C)c(O)c(Cc2c(O)c3c(c(C(=O)/C=C\c4ccccc4)c2O)OC(C)(C)C=C3)c1O` as the compound, how does the Potency read?
Answer: 35.5 µM (active)

Question: How did the Potency turn out when `COc1ccc(N2C(=O)/C(=C/c3ccco3)C(=O)NC2=S)cc1` was run?
Answer: 17.8 µM (active)

Question: How did the Potency turn out when `N#Cc1cc(Br)c(O)c(Br)c1` was run?
Answer: inactive

Question: For `C=CCN1CCC2(C)c3cc(O)ccc3CC1[C@@H]2C` (stereo not given in full), which Potency is on record?
Answer: inactive

Question: `C[C@]12O[C@H](C[C@@]1(O)C(=O)O)n1c3ccccc3c3c4c(c5c6ccccc6n2c5c31)CNC4=O` was tested. Which Potency did it give?
Answer: inactive

Question: How did the Potency turn out when `CCC(C)C(=O)O[C@@H]1C[C@@]2(C)C(c3ccoc3)OC(=O)CC23OC2(C)O[C@@]14[C@@]1(C)C(CC(=O)OC)C5(C)CC1(O)C(O)(C5OC(=O)C1(C)OC1C)C(OC(C)=O)[C@@]34O2` (stereo not given in full) was run?
Answer: inactive

Question: With `CCCCCCCCCCCCCC(=O)O[C@@H]1[C@@H](C)[C@@]2(O)[C@@H](C=C(CO)C[C@]3(O)C(=O)C(C)=C[C@@H]23)[C@@H]2C(C)(C)[C@]12OC(C)=O` as the compound, how does the Potency read?
Answer: inactive

Question: Which Potency does the source give for `N#Cc1c(Cl)c(Cl)c(Cl)c(C#N)c1Cl` here?
Answer: inactive

Question: With `CC(C)=CCC[C@]1(C)[C@@H](CC=C(C)C)C[C@@]2(CC=C(C)C)C(=O)[C@]1(C(=O)C(C)C)C(=O)C(CC=C(C)C)=C2O` as the compound, how does the Potency read?
Answer: 28.2 µM (active)

Question: `CO[C@@H]1C[C@@H](C[C@H]2CC[C@H](C)[C@@H]([C@@H](C)C(=O)O)O2)O[C@]2(O[C@](C)([C@H]3CC[C@@](C)(C4OC([C@H]5O[C@@](O)(CO)[C@H](C)C[C@@H]5C)C[C@@H]4C)O3)C[C@H]2C)[C@@H]1C` (stereo not given in full) was tested. Which Potency did it give?
Answer: inactive

Question: `CCCN(C/C=C/I)C1CCc2ccc(O)cc2C1` (stereo not given) was tested. Which Potency did it give?
Answer: inactive

Question: `COc1ccccc1-c1[se]c2ccccc2c1I` was tested. Which Potency did it give?
Answer: inactive

Question: For `Cc1cccc2c3c(ccc12)C1=C(C(=O)C3=O)C(C)CO1` (stereo not given), which Potency is on record?
Answer: 31.6 µM (active)

Question: For `CCN(CC)c1nc(C)cc(OP(=S)(OC)OC)n1`, which Potency is on record?
Answer: inactive

Question: `CC(C)(O)c1[se]c2ccccc2c1I` was tested. Which Potency did it give?
Answer: inactive

Question: For `CCCCC/C=C\C/C=C\C/C=C\C/C=C\CCCCCC(=O)NCCO`, which Potency is on record?
Answer: inactive

Question: With `CN(C)[C@@H]1C(=O)C(C(N)=O)=C(O)[C@@]2(O)C(=O)C3=C(O)c4c(O)cccc4[C@@](C)(O)C3CC12` (stereo not given in full) as the compound, how does the Potency read?
Answer: inactive

Question: `COc1ccc2c3c1O[C@H]1C[C@@H](O)C=C[C@@]31CCN(C)C2` was tested. Which Potency did it give?
Answer: inactive

Question: `CC[C@@H]1CN2CC[C@@H]1C[C@H]2[C@H](O)c1ccnc2ccc(OC)cc12` was tested. Which Potency did it give?
Answer: inactive

Question: How did the Potency turn out when `CN(C)C[C@H]1CCCC[C@]1(O)c1cccc(O)c1` was run?
Answer: inactive

Question: For `C[C@H]1C/C=C/[C@@H]2[C@@H]3O[C@]3(C)[C@@H](C)[C@H]3[C@H](Cc4ccccc4)NC(=O)[C@]32OC(=O)O/C=C/[C@](C)(O)C1=O`, which Potency is on record?
Answer: inactive

Question: How did the Potency turn out when `CN1CCCC(=C(c2cccs2)c2cccs2)C1` was run?
Answer: inactive

Question: Which Potency does the source give for `C[C@@H]1C[C@H]2CC[C@H](O2)[C@H](C)C(=O)O[C@@H](C)C[C@@H]2CC[C@@H](O2)[C@@H](C)C(=O)O[C@H](C)C[C@H]2CC[C@H](O2)[C@H](C)C(=O)O[C@@H](C)C[C@@H]2CC[C@@H](O2)[C@@H](C)C(=O)O1` here?
Answer: inactive

Question: How did the activity change, negative = inhibition turn out when `CN[C@@H]1C[C@H]2O[C@@](C)([C@@H]1OC)n1c3ccccc3c3c4c(c5c6ccccc6n2c5c31)C(=O)NC4` was run?
Answer: 4.47% [at 12.7 µM] (inactive)

Question: Which Potency does the source give for `CCOc1ccc(S(=O)(=O)NCc2ccc3c(c2)OCO3)cc1C` here?
Answer: inactive

Question: How did the Potency turn out when `COc1ccc2[nH]cc(CCNCc3ccc(Br)cc3)c2c1` was run?
Answer: inactive

Question: For `C[C@]12CC[C@@H]3c4ccc(O)cc4C[C@@H](CCCCCCCCCS(=O)CCCC(F)(F)C(F)(F)F)C3[C@@H]1CC[C@@H]2O` (stereo not given in full), which Potency is on record?
Answer: inactive

Question: How did the Potency turn out when `c1ccc(N2CC[C@@]3(CCCNC3)C2)nc1` was run?
Answer: inactive

Question: For `CC(C)(c1ccc(OC[C@@H]2CO2)cc1)c1ccc(OC[C@H]2CO2)cc1`, which Potency is on record?
Answer: inactive

Question: How did the Potency turn out when `CC(=O)c1c(O)c(C)c(O)c(Cc2c(O)c3c(c(C(=O)/C=C/c4ccccc4)c2O)OC(C)(C)C=C3)c1O` was run?
Answer: inactive and 11.2 µM (active)

Question: Which Potency does the source give for `Nc1ccc(-c2ccc(N)c(N)c2)cc1N` here?
Answer: inactive

Question: Which Potency does the source give for `CC(=O)[O][Sn]([c]1ccccc1)([c]1ccccc1)[c]1ccccc1` here?
Answer: 4.47 µM (active)

Question: How did the Potency turn out when `Cc1cccc2c(CCN)c[nH]c12` was run?
Answer: inactive

Question: Which Potency does the source give for `CC(=O)Oc1ccccc1C(=O)Nc1ncc([N+](=O)[O-])s1` here?
Answer: inactive

Question: With `O=C1CCc2cccc3c2N1CC3` as the compound, how does the Potency read?
Answer: inactive

Question: With `CC(C)(Cc1c[nH]c2ccc(Cl)cc12)NCCOc1ccccc1OCC1CC1` as the compound, how does the Potency read?
Answer: inactive

Question: For `CCCCCCCCCCCCN=C(N)N`, which Potency is on record?
Answer: inactive
